Measurements taken from PubChem BioAssay.
Calls of active or inactive are those of the source.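 How the source made its calls, unless noted: active means NADPH fluorescence slope more negative than the mean of all samples by about 3 SD, 99.7% confidence; inactive means the rest.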

Key:
[1] = inhibitors of TNFa-induced NFkB p65 translocation, primary screen, imaging, HUVEC, MLSMR starter and 10KST1 sets (AID 438;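 active means inhibition above 20% together with a positive visual image hit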;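 further: compound added about 3h40 before a 20 min TNFalpha stimulation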;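 on inhibition: signal is the nuclear over cytoplasmic p65 intensity ratio per well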); conditions: HUVEC TNFa-induced p65 nuclear translocation; cell count: measured here: nuclei count (cytotoxicity indicator), at 2.08 µM; inhibition: at 2 µM, stronger effect = higher value, 0% TNFa-plus-vehicle, 100% no-TNFa wells
[2] = inhibitors of mutant huntingtin aggregation, primary screen, imaging, exon1htt(103Q)mCFP cells, high-content imaging (AID 483;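 active means visual image review flags a hit and inhibition of aggregation exceeds 20%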;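 further: compound exposure lasted 3 days before fixation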;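 on nuclei count: percent of the per-plate median nuclei count of sample wells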); conditions: exon1htt(103Q)mCFP cell line, aggregate imaging, at 2 µM; inhibition of aggregation: stronger effect = higher value; nuclei count: measured here: cell count, toxicity
[3] = inhibitors of E-selectin induction by TNFa, primary screen, imaging, HUVEC, immunofluorescence, MLSMR starter and 10KST1 sets (AID 487;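 active means visually confirmed hit in the image check and inhibition above 20%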;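 on inhibition: signal is fraction of cell area covered by stained E-selectin grains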;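 on nuclei count: 100% = median nuclei count of all wells on the same plate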); conditions: HUVEC TNFalpha-induced E-selectin immunofluorescence imaging, at 2 µM; inhibition: stronger effect = higher value; nuclei count: measured here: cell number, toxicity
[4] = target: Voltage-gated potassium channel subunit beta-2 (Rattus norvegicus) (UniProt P62483); assay: KvBeta enzyme negative modulators, primary screen, biochemical, NADPH fluorescence (AID 622;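 active means fluorescence slope higher than the sample average by over 3 SD, cut at about -0.22 in these data, passing the limit was not always enough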;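 further: slope of raw intensity against log time taken from 70 to 1610 s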); conditions: recombinant KvBeta, 4-cyanobenzaldehyde reduction, at 10 µM, stronger effect = higher value
[5] = target: Voltage-gated potassium channel subunit beta-2 (Rattus norvegicus) (UniProt P62483); assay: KvBeta positive modulators, primary screen, biochemical, NADPH fluorescence (AID 623); conditions: Recombinant KvBeta, NADPH fluorescence decrease slope, 10 min; at 10 µM; stronger effect = lower value;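 further: fluorescence intensity change per second fitted from 20 to 320 s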
[6] = target: Alpha-2C adrenergic receptor (Homo sapiens) (UniProt P18825); assay: modulators of alpha2C/GIRK thallium flux, primary screen, cell-based, HEK293 alpha2C/GIRK1/2 (AID 624;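 active means fluorescence slope after compound addition differing from the mean of all screened samples at 99.7% confidence, in either direction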;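 further: slope of fluorescence ratio to pre-addition baseline per second over 15 to 24 s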); conditions: thallium flux BTC fluorescence, at 10 µM, actives lie on both sides
[7] = inhibitors of Sendai virus-induced IRF3 signaling, primary screen, TLR/RLR signaling modifier project, cell-based, Sendai virus stimulus, luciferase, 10K MLSCN set (AID 602276;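 active means inhibition at or above 50% at 10 µM; inactive means inhibition below 50%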;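 further: firefly luciferase from ISG56 promoter only with Renilla not read in this screen; 0% = Sendai virus plus DMSO and 100% = medium plus DMSO without virus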); conditions: HEK293 RL24 IRF3 luciferase reporter, at 10 µM, stronger effect = higher value
[8] = inhibitors of poly I:C-induced TLR3 signaling, primary screen, cell-based, poly I:C stimulus, luciferase, 10K MLSCN set (AID 602277;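 active means inhibition of the reporter signal at or above 50%; inactive means inhibition below 50%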); conditions: HEK293-TLR3 RL24 IRF3 luciferase reporter, at 10 µM, stronger effect = higher value

Voltage-gated potassium channel subunit beta-2 (Rattus norvegicus), sequence (P62483 whole entry, looked up): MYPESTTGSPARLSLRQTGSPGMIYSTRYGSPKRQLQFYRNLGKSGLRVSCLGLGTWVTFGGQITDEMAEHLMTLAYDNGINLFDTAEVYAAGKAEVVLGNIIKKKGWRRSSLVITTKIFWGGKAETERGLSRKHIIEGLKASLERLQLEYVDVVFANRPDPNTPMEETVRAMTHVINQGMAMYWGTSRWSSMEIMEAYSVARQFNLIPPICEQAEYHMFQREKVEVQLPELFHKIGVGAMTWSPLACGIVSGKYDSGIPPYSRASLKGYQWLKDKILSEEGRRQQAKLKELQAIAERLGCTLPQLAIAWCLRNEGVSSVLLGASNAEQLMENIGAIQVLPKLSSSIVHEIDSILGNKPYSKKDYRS
Alpha-2C adrenergic receptor (Homo sapiens), sequence (P18825 whole entry, looked up): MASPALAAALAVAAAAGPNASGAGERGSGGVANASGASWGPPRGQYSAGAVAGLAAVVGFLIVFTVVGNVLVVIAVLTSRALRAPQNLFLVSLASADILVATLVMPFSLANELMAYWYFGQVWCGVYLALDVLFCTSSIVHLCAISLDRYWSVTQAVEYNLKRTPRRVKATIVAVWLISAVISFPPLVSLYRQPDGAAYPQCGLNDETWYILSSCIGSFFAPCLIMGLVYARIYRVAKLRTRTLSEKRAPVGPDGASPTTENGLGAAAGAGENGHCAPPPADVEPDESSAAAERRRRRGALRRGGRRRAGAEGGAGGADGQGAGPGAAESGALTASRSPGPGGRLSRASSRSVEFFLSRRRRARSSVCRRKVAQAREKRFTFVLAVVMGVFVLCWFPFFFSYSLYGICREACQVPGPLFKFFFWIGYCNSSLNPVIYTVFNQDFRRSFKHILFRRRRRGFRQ

Structure (SMILES)	cell count [1]	inhibition [1]	inhibition of aggregation [2]	nuclei count [2] [%]	inhibition [3]	nuclei count [3] [%]	fluorescence slope [4]	NADPH fluorescence slope [5]	slope [6]	inhibition [7]	inhibition [8]
O=C(NCCCn1ccnc1)c1cnn2c1NC(c1ccccc1)CC2C(F)(F)F (centres undefined)	616	-4.9% (inactive)	-5.5% (inactive)	98.3	6.6% (inactive)	93	-0.389 (inactive)	3.1e-05 (inactive)	0.00374 (inactive)	-0.0558% (inactive)	15.6% (inactive)
CCC1CCCN1Cn1cnc2c([nH]c3ccc(OC)cc32)c1=O (centres undefined)	602	-7.6% (inactive)	3.4% (inactive)	108	-53.1% (inactive)	86.2	-0.396 (inactive)	-1.1e-05 (inactive)	0.0053 (inactive)	11.1% (inactive)	26.1% (inactive)
CCCCc1c(O)nc(N2CCN(Cc3ccccc3)CC2)[nH]c1=O	402	-2.5% (inactive)	9.1% (inactive)	97.1	-61% (inactive)	101	-0.343 (inactive)	-4.3e-05 (inactive)	0.0053 (inactive)	12.1% (inactive)	13.6% (inactive)
O=C(O)CCn1c(=O)c2ccccc2c2ccccc2c1=O	557	1% (inactive)	-13.6% (inactive)	118	10.2% (inactive)	101	-0.537 (inactive)	7e-06 (inactive)	0.00528 (inactive)	-4.94% (inactive)	-9.95% (inactive)
CN(C)c1ccc(CNCCC2(O)CCOC(C)(C)C2)cc1 (centres undefined)	495	-1.4% (inactive)	3.5% (inactive)	89.5	-25% (inactive)	114	-0.472 (inactive)	-4.7e-06 (inactive)	0.00622 (inactive)	0.927% (inactive)	28.2% (inactive)
COc1ccc(Cn2nnnc2C(c2ccccn2)N2CCN(c3cc(Cl)ccc3C)CC2)cc1 (centres undefined)	669	-8% (inactive)	2.5% (inactive)	112	-18.4% (inactive)	104	-0.217 (inactive)	-1.3e-05 (inactive)	0.00703 (inactive)	21.3% (inactive)	37.4% (inactive)
CCOc1ccc(-c2nnn(CCC(=O)O)n2)cc1OC	429	6.5% (inactive)	15.2% (inactive)	64.5	-108% (inactive)	118	-0.612 (inactive)	1.3e-05 (inactive)	0.00471 (inactive)	18.1% (inactive)	9.91% (inactive)
COc1cccc(-c2nc(CS(=O)(=O)CC(=O)N3CCc4ccccc4C3)c(C)o2)c1	813	-17.7% (inactive)	-2% (inactive)	93	-74.3% (inactive)	117	-0.522 (inactive)	-1.8e-05 (inactive)	0.00747 (inactive)	6.4% (inactive)	16% (inactive)
C[C@H](NC(=O)NCc1cccs1)C(=O)O	378	4.3% (inactive)	-9.8% (inactive)	102	-52.5% (inactive)	72.1	-0.576 (inactive)	-5.7e-05 (inactive)	0.00368 (inactive)	5.25% (inactive)	4.63% (inactive)
CN(C(=O)COc1cc(=O)n(C)c2ccccc12)c1ccc(Br)cc1	389	71.5% (active)	2.9% (inactive)	104	-178% (inactive)	142	-0.513 (inactive)	-1.3e-05 (inactive)	0.00662 (inactive)	6.78% (inactive)	45.9% (inactive)
c1ccc(-c2oc3ncnc(NCCN4CCOCC4)c3c2-c2ccccc2)cc1	365	-11.4% (inactive)	-1.8% (inactive)	102	-121% (inactive)	106	-0.512 (inactive)	-8.4e-05 (inactive)	0.00536 (inactive)	13.9% (inactive)	16% (inactive)
c1ccc(CCn2nnnc2C(c2cccs2)N2CCOCC2)cc1 (centres undefined)	675	-8.6% (inactive)	-16% (inactive)	124	-74.9% (inactive)	106	-0.488 (inactive)	-0.000173 (inactive)	0.00462 (inactive)	4.38% (inactive)	17.4% (inactive)
CSc1nc(N)nc(SCCS(=O)(=O)c2ccc(Cl)cc2)c1C#N	401	2.8% (inactive)	24.9% (inactive)	95.8	-48% (inactive)	113	-0.442 (inactive)	-2.1e-05 (inactive)	0.00602 (inactive)	5.62% (inactive)	12.8% (inactive)
COC(=O)c1cc(S(=O)(=O)N2CCC(C)CC2)ccc1F	552	-17% (inactive)	-56.8% (inactive)	112	-24.3% (inactive)	104	-0.452 (inactive)	-0.000117 (inactive)	0.00608 (inactive)	15.3% (inactive)	29.4% (inactive)
